High-throughput results: PubChem BioAssay, National Center for Advancing Translational Sciences (NCATS)
GLP1R ag: agonists of human GLP-1 receptor | P43220 | HEK293 GLP-1R CRE-luciferase, luminescence, 4-6 h; cells express a hypersensitive GLP-1R form | Potency, µM (series often up to 45.6 µM), inactives show top-dose activation, usual class: activators | AID 624172 | hit rate 0.007% among 380,000; further: potency means the concentration at half of the fitted maximal effect; % of control where 0% means no effect
hERG WT inh: KCNH2 (human, wildtype) channel inhibition; U2OS, BacMam KCNH2, thallium flux FluxOr; hits give low values; Q12809; activity change, % at 1.84 µM; hit rate 0.37% among 340,000;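 active means maximum activity change below -70%; inconclusive means maximum activity change between -70% and -50%; inactive means maximum activity change above -50%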; further: on the % scale 0 is the no-effect control and ±100 the full control effect
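U2OS cells transduced with wild-type KCNH2 virus are loaded with FluxOr dye for 45 min, and thallium flux is measured in kinetic reads before and after stimulation buffer. Rate constants are normalized to DMSO controls.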
KCNH2 3.1 block: KCNH2 3.1 (human) potassium channel inhibition; U2OS KCNH2 3.1, thallium flux FluxOr; hits give low values; activity change, % (tested at about 1.8 µM); hit rate 0.95% among 340,000; AID 720553;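 active means maximum activity change below -70%; inconclusive means maximum activity change from -70% to -50%; inactive means maximum activity change above -50%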;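 further: thallium influx rate constant from kinetic fluorescence after stimulation buffer; on the % scale 0 is the no-effect control and ±100 the full control effect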
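Thallium flux via FluxOr fluorescence (Red40 quencher, 45 min loading) in U2OS cells virally expressing the KCNH2 3.1 isoform (1.77 x 10^8 /mL virus, overnight at 37 C). Rate constants from 2-min kinetic reads post-stimulation, normalised to positive and negative controls.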
GLP1R inv ag: GLP-1 receptor (human) inverse agonism; P43220; HEK293 GLP-1R CRE-luciferase, luminescence, 24 h; GLP-1R form is constitutively active; Potency, µM (highest dose often 38.3 µM), without a hit: at the highest dose activity change, negative = inhibition, hits mostly inhibitors; hit rate 1.6% among 410,000; further: potency means the concentration at half of the fitted maximal effect; on the % scale 0 is the no-effect control and ±100 the full control effect; nearly all actives have a fitted effect of over 55% in size
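Constitutively active GLP-1R drives a cAMP-responsive luciferase in stably transfected HEK293 cells; test compounds are added after overnight (12 h) attachment and left 24 hr, and signal loss in luminescence marks inhibition.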
GLS inh: glutaminase GLS (human) inhibition | O94925 | GLS enzymatic activity, qHTS titration | Potency, µM (series often up to 45.5 µM), inactives show top-dose activity change, negative = inhibition, hits mostly inhibitors | hit rate 0.21% among 410,000 | AID 624170; further: potency means the concentration at half of the fitted maximal effect; on the % scale 0 is the no-effect control and ±100 the full control effect
Target sequence (O94925 whole entry, looked up): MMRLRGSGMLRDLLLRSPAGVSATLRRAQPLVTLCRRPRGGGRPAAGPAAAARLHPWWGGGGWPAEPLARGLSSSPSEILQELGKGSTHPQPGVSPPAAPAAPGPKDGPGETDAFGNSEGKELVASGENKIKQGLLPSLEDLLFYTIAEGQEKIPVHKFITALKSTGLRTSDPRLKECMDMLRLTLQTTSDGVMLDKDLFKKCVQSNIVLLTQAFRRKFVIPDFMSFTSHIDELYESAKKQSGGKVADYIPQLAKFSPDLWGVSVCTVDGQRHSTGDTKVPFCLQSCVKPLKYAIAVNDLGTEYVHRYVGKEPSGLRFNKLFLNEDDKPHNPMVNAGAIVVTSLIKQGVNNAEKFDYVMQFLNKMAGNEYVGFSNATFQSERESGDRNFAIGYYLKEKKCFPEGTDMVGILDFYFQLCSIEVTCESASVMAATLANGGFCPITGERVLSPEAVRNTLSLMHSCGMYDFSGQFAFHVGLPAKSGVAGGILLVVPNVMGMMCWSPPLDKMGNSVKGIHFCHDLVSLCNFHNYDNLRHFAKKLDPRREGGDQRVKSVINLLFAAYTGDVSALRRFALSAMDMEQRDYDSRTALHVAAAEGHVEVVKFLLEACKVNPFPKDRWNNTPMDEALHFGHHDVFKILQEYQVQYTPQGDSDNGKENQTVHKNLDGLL
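Enzyme dispensed in phosphate buffer (45 mM, pH 8.2, 0.02% Tween-20), compounds pinned in, then 1 mM L-glutamine solution and the glutamate oxidase–HRP–Amplex Red mix added; fluorescence read immediately and again after 30 min at room temperature.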
HEK293 tox: cytotoxicity counter-screen for GLP-1 receptor inverse agonists | HEK293 cAMP-luciferase reporter cells, luminescence, 24 h | Potency, µM (titrated, usually from 38.3 µM), inactives show at the highest dose activity change, negative = inhibition, most hits filed as inhibitors | hit rate 0.13% among 410,000 | AID 624418;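 further: loss of luciferase light is scored as toxicity; potency means the concentration at half of the fitted maximal effect; on the % scale 0 is the no-effect control and ±100 the full control effect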
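MLSMR compounds, 24 hr on cells at 37 deg C/5% CO2; luminescence after luciferase reagent (12 min RT). Inhibition counted as the undesired cytotoxic outcome.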
An asterisk follows results filed as active. Hits are enriched below; roughly 2.8% of the tested compounds scored in any of these assays. Unless noted, the call rests on the fitted dose curve; in most records, active means well fitted curve in the direction sought with a large enough effect; inconclusive means small, poorly fitted or top-dose-only effect, or another doubt; inactive means no such curve, though single readings can be large; an effect the other way counts as inactive or inconclusive.

How did O=[N+]([O-])c1ccc(NC2CCCC2)cc1 do in these assays?
GLP1R ag: -1.8%; hERG WT inh: 4.0; KCNH2 3.1 block: -2.8; GLP1R inv ag: 11.5%; GLS inh: 3.3%; HEK293 tox: 3.0%

Results for CCOC(=O)C1(CCc2ccccc2)CCN(Cc2cc(OC)c(OC)cc2OC)CC1 ?
GLP1R ag: 1.6%; hERG WT inh: -11.4; KCNH2 3.1 block: -98.6*; GLP1R inv ag: inconclusive; GLS inh: -0.5%; HEK293 tox: 12.4%

How did Oc1c(Br)cc(Cl)cc1C=Nc1ccc(N2CCOCC2)cc1 do in these assays?
GLP1R ag: 2.7%; hERG WT inh: -4.6; KCNH2 3.1 block: -18.1; GLP1R inv ag: 12.7%; GLS inh: 12.6µM*; HEK293 tox: -8.5%

Results for CN(C)S(=O)(=O)N(CC(=O)Nc1ccc(C(F)(F)F)cc1)c1ccccc1 ?
GLP1R ag: -2.0%; GLP1R inv ag: inconclusive; GLS inh: 5.4%; HEK293 tox: -3.8%

What do the screens show for `Cc1nc(N)nc(N/N=C/c2ccccc2)n1`?
GLP1R ag: -2.3%; hERG WT inh: -75.6*; KCNH2 3.1 block: -1.5; GLP1R inv ag: 13.8%; GLS inh: -2.7%; HEK293 tox: 5.1%

Results for CCCN(C(=O)NCc1noc2ccc(C)cc12)c1ccc(Cl)c(Cl)c1 ?
GLP1R inv ag: inconclusive; GLS inh: 1.4%; HEK293 tox: 0.7%

What do the screens show for `CCN(CC)S(=O)(=O)c1ccc2c(c1)N(CC(=O)N1CCN(c3cc(Cl)ccc3C)CC1)C(=O)CO2`?
GLP1R inv ag: -0.7%; GLS inh: 0.1%; HEK293 tox: -8.0%

How did CC(C)C(O)(C(=O)NNc1ccccc1)C(C)C do in these assays?
GLP1R ag: -1.0%; hERG WT inh: -6.7; KCNH2 3.1 block: -7.4; GLP1R inv ag: -12.5%; GLS inh: 12.6µM*; HEK293 tox: -1.4%

How did COc1cc2nc(Nc3ccc(C)c(Cl)c3)nc(N)c2cc1OC do in these assays?
GLP1R ag: 0.4%; hERG WT inh: 2.3; KCNH2 3.1 block: 19.1; GLP1R inv ag: 3.16µM*; GLS inh: 0.0%; HEK293 tox: inconclusive

What do the screens show for `O=C(Nc1ccccc1)C1=C[C@H](c2csc3ccccc23)C[C@H](OCc2ccc(CO)cc2)O1`?
GLP1R ag: -8.8%; hERG WT inh: 1.8; KCNH2 3.1 block: -22.0; GLP1R inv ag: 10µM*; GLS inh: 10.1%; HEK293 tox: -16.8%

Results for Cc1ccc(C(C)C)c(OC(=O)/C=C/c2ccccc2)c1 ?
GLP1R ag: 0.7%; hERG WT inh: -11.5; KCNH2 3.1 block: -90.6*; GLP1R inv ag: -4.2%; GLS inh: -6.7%; HEK293 tox: 1.9%

How did O=C(COc1ccccc1)Nc1c(C(=O)N2CCN(c3ccc(F)cc3)CC2)oc2ccccc12 do in these assays?
GLP1R ag: -6.6%; GLP1R inv ag: 10.8%; GLS inh: 10.4%; HEK293 tox: 1.0%

Results for N#Cc1ccc(C23CC4(C2)[C@H](CN(P(=O)(c2ccccc2)c2ccccc2)[C@@H]4c2ccccc2)C3c2ccc(Cl)nc2)cc1 (some centres undefined) ?
GLP1R ag: -4.8%; hERG WT inh: -12.5; KCNH2 3.1 block: -32.9; GLP1R inv ag: inconclusive; GLS inh: -5.9%; HEK293 tox: -8.2%

Results for Cc1ccc(S(=O)(=O)N2CCOCC2)cc1NC(=O)COC(=O)C1(C)CC1(Cl)Cl (centres undefined) ?
GLP1R ag: -4.4%; hERG WT inh: 8.3; KCNH2 3.1 block: 3.0; GLP1R inv ag: inconclusive; GLS inh: -1.1%; HEK293 tox: -10.0%

What do the screens show for `CCOC(=O)N1CCC(N(CCN(C)C)C(=S)Nc2cc(C)ccc2C)CC1`?
GLP1R ag: -2.5%; hERG WT inh: -3.3; KCNH2 3.1 block: -11.7; GLP1R inv ag: -25.5%; GLS inh: 4.4%; HEK293 tox: -11.2%

Results for COc1ccc(-c2noc(CN(C(=O)C(C)Oc3ccc(C)cc3)C(C)C)n2)cc1 (centres undefined) ?
GLP1R inv ag: inconclusive; GLS inh: 5.0%; HEK293 tox: 1.7%

What do the screens show for `CCCCn1c(CNC(=O)c2ccc(OC)cc2)nnc1SCC(=O)Nc1ccccc1`?
GLP1R ag: -0.4%; GLP1R inv ag: -13.0%; GLS inh: 9.9%; HEK293 tox: 0.8%

Results for COc1cccc(C(=O)c2sc(NC(C)C)nc2N)c1 ?
GLP1R ag: -27.4%; hERG WT inh: -8.6; KCNH2 3.1 block: -1.6; GLP1R inv ag: 3.55µM*; GLS inh: 3.0%; HEK293 tox: inconclusive

How did COC(=O)c1sccc1S(=O)(=O)N(CC(=O)Nc1cccc(C)c1C)c1ccc(C)c(C)c1 do in these assays?
GLP1R inv ag: 11.2µM*; GLS inh: 6.7%; HEK293 tox: -16.6%

How did CCN(c1ccccc1)S(=O)(=O)c1cc(C(=O)NCC(c2ccco2)N2CCCCC2)ccc1C (centres undefined) do in these assays?
GLP1R ag: -19.6%; hERG WT inh: 47.3; KCNH2 3.1 block: -45.8; GLP1R inv ag: 8.91µM*; GLS inh: 13.0%; HEK293 tox: inconclusive

How did CCc1ccccc1N(CC)C(=O)Cn1nc(Cc2ccncc2)c2ccccc2c1=O do in these assays?
GLP1R inv ag: -11.8%; GLS inh: -8.4%; HEK293 tox: 9.7%

What do the screens show for `COc1ccccc1NS(=O)(=O)c1cc([N+](=O)[O-])ccc1N/N=C/c1c[nH]c2ccccc12`?
GLP1R ag: 0.3%; hERG WT inh: -23.9; KCNH2 3.1 block: -27.6; GLP1R inv ag: 5.01µM*; GLS inh: 14.5%; HEK293 tox: -23.5%

How did CN(C)CCNc1ccc(CO)c2oc3ccc(O)cc3c(=O)c12 do in these assays?
GLP1R ag: -30.1%; hERG WT inh: 8.7; KCNH2 3.1 block: 3.0; GLP1R inv ag: 10µM*; GLS inh: 8.2%; HEK293 tox: inconclusive

Results for O=C(N/N=C\c1ccc(CN(Cc2ccc(Cl)cc2)S(=O)(=O)c2ccccc2)o1)C(=O)Nc1ccc(F)cc1 ?
GLP1R ag: -17.2%; hERG WT inh: -48.0; KCNH2 3.1 block: -75.5*; GLP1R inv ag: 4.6%; GLS inh: 22.6%; HEK293 tox: -6.5%

Results for COC(=O)C1Cc2c([nH]c3ccccc23)CN1C(C)=O (centres undefined) ?
GLP1R ag: 3.5%; hERG WT inh: -0.7; KCNH2 3.1 block: -9.0; GLP1R inv ag: 2.6%; GLS inh: 12.6%; HEK293 tox: 24.6%

How did O=C(NCc1ccc(F)cc1)C1CCCN1S(=O)(=O)c1cccc2nsnc12 (centres undefined) do in these assays?
GLP1R ag: 3.1%; hERG WT inh: -250.6*; KCNH2 3.1 block: 5.8; GLP1R inv ag: inconclusive; GLS inh: -15.7%; HEK293 tox: -8.5%
